PubChem BioAssay (Tox21)
Inconclusive results are not listed. Entries that show only a call come without a potency. Active and inactive are the calls of the source. Calls come from the whole dose curve.

target: Peroxisome proliferator-activated receptor gamma (Homo sapiens) (UniProt P37231); assay: qHTS assay to identify small molecule antagonists of the peroxisome proliferator-activated receptor gamma (PPARg) signaling pathway (AID 743191); details: HEK293H PPARg-UAS-bla, beta-lactamase ratio, antagonist, 17 h; series mostly up to 62.6 µM; note: nearly all actives have a fitted effect of over 30% in size
Sequence (P37231 whole entry, looked up): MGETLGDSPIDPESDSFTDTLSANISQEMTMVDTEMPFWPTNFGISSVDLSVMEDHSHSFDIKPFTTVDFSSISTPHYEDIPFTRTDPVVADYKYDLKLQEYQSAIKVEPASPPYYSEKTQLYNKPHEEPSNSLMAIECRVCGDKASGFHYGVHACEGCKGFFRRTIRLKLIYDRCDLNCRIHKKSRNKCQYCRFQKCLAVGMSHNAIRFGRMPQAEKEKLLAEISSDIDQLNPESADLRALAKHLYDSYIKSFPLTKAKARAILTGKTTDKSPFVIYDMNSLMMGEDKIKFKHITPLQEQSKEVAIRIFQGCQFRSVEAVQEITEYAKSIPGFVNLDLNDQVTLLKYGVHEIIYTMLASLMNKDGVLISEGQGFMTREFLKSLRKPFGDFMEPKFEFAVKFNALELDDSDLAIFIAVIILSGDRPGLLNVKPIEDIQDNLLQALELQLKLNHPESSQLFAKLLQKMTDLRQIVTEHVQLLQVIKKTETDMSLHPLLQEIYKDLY
Procedure, shortened: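 Beta-lactamase reporter under UAS control in HEK293H PPARg-bla cells; compound treatment 17 h at 37C. Read-out: fluorescence intensity after 1 h room-temperature incubation with LiveBLAzer B/G FRET substrate.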
Potency is the fitted concentration of half-maximal effect.

SMILES | Potency
OC[C@H]1O[C@H](O[C@H]2O[C@H](CO)[C@@H](O)[C@H](O)[C@H]2O)[C@H](O)[C@@H](O)[C@@H]1O | inactive
CN(C)Cc1cc(C(C)(C)C)c(O)c(C(C)(C)C)c1 | inactive
Cc1cc(C(C)(C)C)cc(C)c1CC1=NCCN1 | inactive
Cc1ccc(N/N=c2\c(=O)cc/c(=N\Nc3ccc(S(=O)(=O)O)cc3)c2=O)c(C)c1 | inactive
Nc1ccc(NCCO)c([N+](=O)[O-])c1 | inactive
O=C(c1ccc(O)c(O)c1)c1ccc(O)cc1O | inactive
CCCCCCCCCCCCCCCC[N+](C)(C)CC | 23.7 µM (active)
CN1CCCCC1CCN1c2ccccc2Sc2ccc(S(C)=O)cc21 (centres undefined) | inactive
O=S(=O)(O)c1ccc(N=Nc2c(O)ccc3ccccc23)cc1 | inactive
O=[N+]([O-])c1ccc(O)cc1C(F)(F)F | inactive
NC(=S)NC(N)=S | inactive
O=C(Nc1ccc2c(O)c(N=Nc3ccc(N=Nc4ccc(S(=O)(=O)O)cc4)cc3)c(S(=O)(=O)O)cc2c1)c1ccccc1 | inactive
CCOC(=O)c1ccc(C2CCC(NC[C@H](O)COc3ccc(O)c(NS(C)(=O)=O)c3)CC2)cc1 (some centres undefined) | inactive
COc1cc(S(=O)(=O)O)c(C)cc1N=Nc1c(O)ccc2cc(S(=O)(=O)O)ccc12 | inactive
